Of roughly 8,800 targets only a part is listed; those with a hit were picked by preference. About 0.5% of all pairs of compound and target were hits. Values without a mark were called inactive.
How the values were obtained:
Assay in all cases: log2 fold change, soluble protein after heating vs DMSO (PISA); higher = thermal stabilisation; K562 lysate, 10 uM; active = over 0.2 and 3.5 SD of the protein, either way, in both replicates (recomputed)
nilotinib = compound: Cc1cn(-c2cc(NC(=O)c3ccc(C)c(Nc4nccc(-c5cccnc5)n4)c3)cc(C(F)(F)F)c2)cn1 [nilotinib]
Procedure, shortened: (§1)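 Values give the log-two fold change in thermal stability against solvent controls, from duplicates. Crude K562 extract at 1 mg/mL protein, made by dounce homogenisation in PBS pH 7.4 with 1 mM MgCl2, was treated with 10 μM compound for 30 min. After 3 min heating across 48°C-58°C, aliquots were pooled, adjusted to 0.5% NP-40 at 4°C and centrifuged at 21,000xg for 90 min. The supernatant was measured by TMTpro 16plex LC-MS/MS with channel sums equalised.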

[1] = compound: Cc1nc(Nc2n[nH]c3c2CN(C(=O)N[C@H](CN(C)C)c2ccccc2)C3(C)C)c2sccc2n1
Procedure, shortened: as §1

dasatinib = compound: Cc1nc(Nc2ncc(C(=O)Nc3c(C)cccc3Cl)s2)cc(N2CCN(CCO)CC2)n1 [dasatinib]
Procedure, shortened: as §1

[2] = compound: Cc1ncc(-c2ccnc(Nc3ccc(S(C)(=O)=O)cc3)n2)n1C(C)C
Procedure, shortened: as §1

[3] = compound: Cn1cc(-c2ccc3c(c2)CCN3C(=O)Cc2cccc(C(F)(F)F)c2)c2c(N)ncnc21
Procedure, shortened: as §1

quisinostat = compound: Cn1cc(CNCC2CCN(c3ncc(C(=O)NO)cn3)CC2)c2ccccc21 [quisinostat]
Procedure, shortened: as §1

tipifarnib = compound: Cn1cncc1[C@@](N)(c1ccc(Cl)cc1)c1ccc2c(c1)c(-c1cccc(Cl)c1)cc(=O)n2C [tipifarnib]
Procedure, shortened: as §1

[4] = compound: NC(=O)Nc1cc(-c2cccc(F)c2)sc1C(=O)N[C@H]1CCCNC1
Procedure, shortened: as §1

[5] = compound: NC(=O)c1cnc(N[C@@H]2CCCC[C@@H]2N)nc1Nc1cccc(-n2nccn2)c1
Procedure, shortened: as §1

[6] = compound: NC1(c2ccc(-c3nc4ccn5c(=O)[nH]nc5c4cc3-c3ccccc3)cc2)CCC1
Procedure, shortened: as §1

[7] = compound: NCC(=O)Nc1ccc(-n2nc(C(F)(F)F)cc2-c2ccc3c(ccc4ccccc43)c2)cc1
Procedure, shortened: as §1

vorinostat = compound: O=C(CCCCCCC(=O)Nc1ccccc1)NO [vorinostat]
Procedure, shortened: as §1

silmitasertib = compound: O=C(O)c1ccc2c(c1)nc(Nc1cccc(Cl)c1)c1ccncc12 [silmitasertib]
Procedure, shortened: as §1

[8] = compound: O=C1NC(=O)C(c2cnc3ccccn23)=C1c1cn2c3c(cc(F)cc13)CN(C(=O)N1CCCCC1)CC2
Procedure, shortened: as §1

entospletinib = compound: c1cn2cc(-c3ccc4cn[nH]c4c3)nc(Nc3ccc(N4CCOCC4)cc3)c2n1 [entospletinib]
Procedure, shortened: as §1

Sequence of UniProt Q16891 (Q16891 whole entry, looked up): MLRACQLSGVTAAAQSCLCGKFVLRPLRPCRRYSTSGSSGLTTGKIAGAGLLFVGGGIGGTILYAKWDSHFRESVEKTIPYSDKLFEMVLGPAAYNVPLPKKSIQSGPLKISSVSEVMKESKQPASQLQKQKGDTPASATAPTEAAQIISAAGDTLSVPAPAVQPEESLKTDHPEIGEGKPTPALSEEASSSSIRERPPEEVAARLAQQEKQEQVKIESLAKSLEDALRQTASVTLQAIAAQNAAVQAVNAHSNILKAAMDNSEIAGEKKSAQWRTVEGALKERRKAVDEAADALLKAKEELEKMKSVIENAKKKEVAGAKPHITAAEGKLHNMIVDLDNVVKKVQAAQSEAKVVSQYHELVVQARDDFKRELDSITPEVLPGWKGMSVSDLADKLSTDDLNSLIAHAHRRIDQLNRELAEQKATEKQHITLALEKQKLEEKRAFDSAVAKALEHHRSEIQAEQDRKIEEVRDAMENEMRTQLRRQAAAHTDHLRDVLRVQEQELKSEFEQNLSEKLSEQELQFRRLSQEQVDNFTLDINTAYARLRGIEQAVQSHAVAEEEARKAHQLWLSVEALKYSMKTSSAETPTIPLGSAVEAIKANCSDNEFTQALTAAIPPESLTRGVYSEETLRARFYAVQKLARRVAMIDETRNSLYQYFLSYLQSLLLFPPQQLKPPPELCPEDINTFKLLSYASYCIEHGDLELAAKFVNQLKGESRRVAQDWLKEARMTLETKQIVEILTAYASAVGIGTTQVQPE
Sequence of UniProt P40939 (P40939 whole entry, looked up): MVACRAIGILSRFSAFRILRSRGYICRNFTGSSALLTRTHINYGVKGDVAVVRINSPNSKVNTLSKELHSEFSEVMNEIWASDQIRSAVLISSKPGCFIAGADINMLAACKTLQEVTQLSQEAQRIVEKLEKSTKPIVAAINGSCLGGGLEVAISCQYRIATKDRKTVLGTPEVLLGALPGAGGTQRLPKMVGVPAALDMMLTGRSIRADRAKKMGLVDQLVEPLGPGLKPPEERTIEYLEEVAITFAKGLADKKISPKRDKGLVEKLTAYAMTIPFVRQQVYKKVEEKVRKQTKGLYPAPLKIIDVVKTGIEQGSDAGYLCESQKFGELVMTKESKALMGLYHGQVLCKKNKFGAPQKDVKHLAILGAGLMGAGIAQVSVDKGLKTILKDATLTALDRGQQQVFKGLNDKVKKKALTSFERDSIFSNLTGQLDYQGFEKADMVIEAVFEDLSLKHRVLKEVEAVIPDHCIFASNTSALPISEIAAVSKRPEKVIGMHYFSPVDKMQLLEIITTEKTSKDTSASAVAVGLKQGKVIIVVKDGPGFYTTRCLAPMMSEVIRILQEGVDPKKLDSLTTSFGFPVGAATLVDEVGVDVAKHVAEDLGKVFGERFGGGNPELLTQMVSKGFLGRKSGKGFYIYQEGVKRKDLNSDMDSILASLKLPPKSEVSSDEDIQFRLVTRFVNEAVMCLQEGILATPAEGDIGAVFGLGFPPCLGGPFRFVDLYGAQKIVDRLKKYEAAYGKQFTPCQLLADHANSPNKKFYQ
Sequence of UniProt Q8IY47 (Q8IY47 whole entry, looked up): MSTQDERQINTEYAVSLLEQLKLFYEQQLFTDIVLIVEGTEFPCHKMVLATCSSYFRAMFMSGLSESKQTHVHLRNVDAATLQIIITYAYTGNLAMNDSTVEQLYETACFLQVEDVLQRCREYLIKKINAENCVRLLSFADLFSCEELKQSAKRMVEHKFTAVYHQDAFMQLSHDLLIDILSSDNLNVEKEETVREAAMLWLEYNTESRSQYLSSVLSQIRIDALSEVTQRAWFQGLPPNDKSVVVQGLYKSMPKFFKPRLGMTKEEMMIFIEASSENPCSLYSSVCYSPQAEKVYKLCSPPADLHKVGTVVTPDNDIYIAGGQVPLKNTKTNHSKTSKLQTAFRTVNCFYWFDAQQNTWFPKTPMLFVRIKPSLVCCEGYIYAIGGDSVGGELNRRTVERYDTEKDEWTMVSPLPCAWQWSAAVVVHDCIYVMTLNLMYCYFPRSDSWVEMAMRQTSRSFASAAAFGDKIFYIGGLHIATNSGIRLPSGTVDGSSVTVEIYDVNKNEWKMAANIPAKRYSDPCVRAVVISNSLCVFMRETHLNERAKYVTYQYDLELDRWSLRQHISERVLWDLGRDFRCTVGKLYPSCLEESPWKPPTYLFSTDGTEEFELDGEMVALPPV
Sequence of UniProt Q9H9Y4 (Q9H9Y4 whole entry, looked up): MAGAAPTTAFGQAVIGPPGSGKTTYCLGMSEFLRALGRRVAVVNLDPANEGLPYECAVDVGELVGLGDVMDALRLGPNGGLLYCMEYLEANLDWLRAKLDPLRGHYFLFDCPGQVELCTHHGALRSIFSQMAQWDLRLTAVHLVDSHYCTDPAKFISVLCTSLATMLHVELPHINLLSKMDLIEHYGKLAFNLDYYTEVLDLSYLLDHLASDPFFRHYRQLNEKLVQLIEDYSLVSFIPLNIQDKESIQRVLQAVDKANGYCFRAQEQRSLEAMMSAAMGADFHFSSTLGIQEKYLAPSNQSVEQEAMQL
Sequence of UniProt Q53T59 (Q53T59 whole entry, looked up): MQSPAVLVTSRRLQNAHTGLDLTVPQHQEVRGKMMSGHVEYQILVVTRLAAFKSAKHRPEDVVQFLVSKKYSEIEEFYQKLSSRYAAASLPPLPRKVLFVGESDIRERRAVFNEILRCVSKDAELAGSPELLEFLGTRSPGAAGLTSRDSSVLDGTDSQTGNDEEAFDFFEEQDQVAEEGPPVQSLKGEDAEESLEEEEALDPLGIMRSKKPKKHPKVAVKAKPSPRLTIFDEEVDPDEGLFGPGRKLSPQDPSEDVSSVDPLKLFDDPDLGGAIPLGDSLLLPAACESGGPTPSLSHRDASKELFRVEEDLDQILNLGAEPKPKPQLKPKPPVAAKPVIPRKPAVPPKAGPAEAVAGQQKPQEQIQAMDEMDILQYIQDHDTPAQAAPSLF
Sequence of UniProt P12081 (P12081 whole entry, looked up): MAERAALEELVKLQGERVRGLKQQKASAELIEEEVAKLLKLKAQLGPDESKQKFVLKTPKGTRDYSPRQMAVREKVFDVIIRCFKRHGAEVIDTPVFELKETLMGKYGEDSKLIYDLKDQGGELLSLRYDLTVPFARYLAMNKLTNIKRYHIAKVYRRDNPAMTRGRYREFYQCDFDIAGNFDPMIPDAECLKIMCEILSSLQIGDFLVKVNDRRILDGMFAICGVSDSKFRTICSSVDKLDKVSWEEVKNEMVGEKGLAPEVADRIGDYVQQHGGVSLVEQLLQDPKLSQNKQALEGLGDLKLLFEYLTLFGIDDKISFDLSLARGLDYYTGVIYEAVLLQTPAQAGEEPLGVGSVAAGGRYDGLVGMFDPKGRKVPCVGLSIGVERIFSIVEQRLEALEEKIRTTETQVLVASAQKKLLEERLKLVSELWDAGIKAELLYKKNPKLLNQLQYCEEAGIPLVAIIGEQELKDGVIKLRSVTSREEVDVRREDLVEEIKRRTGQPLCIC
Sequence of UniProt P15104 (P15104 whole entry, looked up): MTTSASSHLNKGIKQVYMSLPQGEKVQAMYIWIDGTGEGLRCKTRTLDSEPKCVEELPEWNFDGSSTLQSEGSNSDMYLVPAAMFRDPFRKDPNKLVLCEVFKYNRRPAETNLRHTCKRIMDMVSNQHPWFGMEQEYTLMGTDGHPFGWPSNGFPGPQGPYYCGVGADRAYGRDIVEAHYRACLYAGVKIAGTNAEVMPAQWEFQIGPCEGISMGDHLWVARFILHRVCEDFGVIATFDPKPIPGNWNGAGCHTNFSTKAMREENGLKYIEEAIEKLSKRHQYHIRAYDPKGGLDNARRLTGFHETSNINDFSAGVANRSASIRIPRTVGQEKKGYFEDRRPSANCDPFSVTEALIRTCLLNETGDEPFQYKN
Sequence of UniProt P41252 (P41252 whole entry, looked up): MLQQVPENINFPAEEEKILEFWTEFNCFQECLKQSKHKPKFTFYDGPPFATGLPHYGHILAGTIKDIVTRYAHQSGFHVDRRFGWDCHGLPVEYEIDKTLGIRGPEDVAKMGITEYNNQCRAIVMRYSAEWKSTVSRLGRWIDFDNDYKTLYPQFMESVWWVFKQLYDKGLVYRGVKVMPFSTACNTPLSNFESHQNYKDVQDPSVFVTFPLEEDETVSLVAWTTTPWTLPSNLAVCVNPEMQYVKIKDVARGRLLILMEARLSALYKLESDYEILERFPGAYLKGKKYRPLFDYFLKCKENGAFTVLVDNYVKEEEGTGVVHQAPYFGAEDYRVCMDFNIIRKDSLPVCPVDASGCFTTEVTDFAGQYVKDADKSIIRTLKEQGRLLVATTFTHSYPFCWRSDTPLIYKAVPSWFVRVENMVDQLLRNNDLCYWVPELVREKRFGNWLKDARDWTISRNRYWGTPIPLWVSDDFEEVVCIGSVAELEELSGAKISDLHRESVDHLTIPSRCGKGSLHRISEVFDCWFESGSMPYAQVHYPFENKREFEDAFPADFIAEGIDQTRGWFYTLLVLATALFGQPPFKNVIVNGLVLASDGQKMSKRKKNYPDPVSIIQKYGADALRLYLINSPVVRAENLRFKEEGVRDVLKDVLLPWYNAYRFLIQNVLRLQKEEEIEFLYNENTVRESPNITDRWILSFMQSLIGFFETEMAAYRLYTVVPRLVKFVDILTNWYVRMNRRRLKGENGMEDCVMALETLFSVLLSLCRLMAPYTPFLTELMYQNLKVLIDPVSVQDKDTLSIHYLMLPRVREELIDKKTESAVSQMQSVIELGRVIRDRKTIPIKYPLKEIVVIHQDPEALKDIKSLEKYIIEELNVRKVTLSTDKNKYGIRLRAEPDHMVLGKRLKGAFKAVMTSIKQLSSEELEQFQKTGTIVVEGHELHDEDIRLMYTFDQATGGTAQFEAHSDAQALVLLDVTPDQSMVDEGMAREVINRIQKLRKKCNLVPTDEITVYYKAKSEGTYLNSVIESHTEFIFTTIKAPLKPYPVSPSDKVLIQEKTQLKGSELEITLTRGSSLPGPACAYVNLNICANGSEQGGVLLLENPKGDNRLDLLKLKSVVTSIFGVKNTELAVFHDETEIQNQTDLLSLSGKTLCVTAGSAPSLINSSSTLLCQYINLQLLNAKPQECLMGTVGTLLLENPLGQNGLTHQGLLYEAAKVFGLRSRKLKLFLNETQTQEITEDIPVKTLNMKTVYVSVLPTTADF

Row | Target | log2 fold change (nilotinib) | log2 fold change [1] | log2 fold change (dasatinib) | log2 fold change [2] | log2 fold change [3] | log2 fold change (quisinostat) | log2 fold change (tipifarnib) | log2 fold change [4] | log2 fold change [5] | log2 fold change [6] | log2 fold change [7] | log2 fold change (vorinostat) | log2 fold change (silmitasertib) | log2 fold change [8] | log2 fold change (entospletinib)
1 | HEATR3 (UniProt Q7Z4Q2) | 0.023 | -0.021 | -0.042 | -0.031 | 0.062 | -0.078 | 0.019 | 0.033 | -0.015 | 0.001 | -0.03 | -0.5 (active) | 0.013 | -0.017 | -0.006
2 | GPN2 (UniProt Q9H9Y4) | -0.065 | 0.046 | 0.062 | -0.009 | -0.046 | -0.022 | 0.013 | -0.008 | 0.01 | -0.034 | 0.006 | -0.093 | 0.009 | -0.062 | 0.203
3 | HADHA (UniProt P40939) | 0.051 | -0.024 | -0.036 | 0.002 | 0.03 | -0.082 | 0.025 | -0.077 | -0.071 | 0.078 | 0.052 | -0.159 | -0.026 | 0.302 | 0.027
4 | KBTBD2 (UniProt Q8IY47) | 0.014 | -0.005 | 0.012 | 0.006 | 0.028 | -0.178 | -0.018 | 0.007 | 0.009 | -0.202 | 0.047 | 0.145 | -0.039 | 0.038 | 0.026
5 | INPP4A (UniProt Q96PE3) | 0.012 | -0.021 | 0.028 | 0.005 | 0.123 | -0.03 | 0.03 | 0.032 | 0.015 | 0.032 | 0.016 | -0.106 | 0.002 | -0.013 | 0.006
6 | HMGCL (UniProt P35914) | 0.011 | -0.041 | 0.029 | 0.023 | 0.02 | -0.017 | -0.013 | 0.018 | -0.033 | 0.015 | -0.025 | -0.226 (active) | 0.059 | 0.033 | 0
7 | GLYR1 (UniProt Q49A26) | 0.082 | 0.02 | -0.053 | 0.053 | -0.048 | -0.119 | -0.12 | -0.049 | -0.012 | 0.023 | -0.006 | -0.033 | -0.022 | -0.007 | -0.041
8 | GMIP (UniProt Q9P107) | -0.094 | -0.041 | -0.097 | -0.058 | 0.023 | -0.012 | -0.017 | 0.034 | -0.025 | -0.022 | -0.018 | -0.302 (active) | 0.058 | 0.021 | -0.038
9 | HDAC10 (UniProt Q969S8) | -0.009 | 0.023 | -0.104 | 0.032 | 0.144 | 0.245 | -0.123 | 0.092 | 0.111 | -0.001 | 0.147 | 0.211 | 0.156 | -0.032 | 0.053
10 | IARS (UniProt P41252) | 0.007 | -0.007 | -0.042 | -0.015 | 0.053 | -0.02 | -0.003 | 0.038 | 0.001 | -0.029 | 0.014 | -0.325 (active) | 0.046 | -0.008 | 0.031
11 | INTS14 (UniProt Q96SY0) | 0.024 | 0.023 | -0.038 | -0.023 | -0.004 | -0.018 | -0.004 | -0.01 | -0.026 | -0.011 | -0.008 | -0.311 (active) | 0.002 | 0.023 | 0.026
12 | GLUL (UniProt P15104) | -0.008 | -0.012 | 0.054 | -0.026 | -0.002 | 0.071 | 0.027 | -0.032 | 0.009 | -0.003 | 0.008 | 0.13 | 0.006 | -0.096 | 0.116
13 | HDLBP, A0A024R4E5 | -0.011 | 0.006 | -0.038 | 0.014 | 0.015 | -0.076 | 0.001 | 0.018 | -0.002 | -0.022 | 0.009 | -0.427 (active) | -0.013 | 0.004 | 0.009
14 | IMMT (UniProt Q16891) | -0.009 | 0.016 | -0.075 | 0.037 | 0.01 | 0.041 | -0.005 | -0.007 | -0.017 | -0.035 | -0.005 | 0.056 | 0.033 | 0.016 | 0.017
15 | GSTZ1 (UniProt G3V4T6) | 0.026 | 0.009 | -0.024 | -0.016 | 0.083 | 0.016 | 0.014 | 0.029 | -0.012 | -0.007 | 0.088 | 0.167 | -0.002 | -0.015 | -0.031
16 | HARS (UniProt P12081) | 0.031 | 0.003 | -0.006 | -0.015 | 0.008 | -0.021 | 0.019 | -0.019 | 0.005 | 0.021 | -0.031 | -0.003 | 0.02 | -0.054 | 0.001
17 | HS1BP3 (UniProt Q53T59) | 0.021 | -0.016 | 0.023 | -0.007 | 0 | -0.006 | 0.042 | -0.019 | 0.024 | -0.014 | 0.03 | 0.139 | -0.038 | -0.027 | -0.033
18 | HAUS7 isoform 2 (UniProt Q99871) | 0.021 | 0.007 | 0.015 | 0.055 | -0.026 | -0.037 | -0.011 | 0.063 | 0.024 | -0.047 | -0.091 | -0.416 (active) | -0.029 | -0.026 | -0.124
19 | HNRNPDL (UniProt O14979) | -0.208 | 0.036 | 0.016 | -0.018 | -0.005 | 0.074 | -0.002 | -0.062 | -0.008 | 0.004 | -0.032 | 0.133 | -0.01 | 0.01 | 0.01
20 | INTS3 (UniProt Q68E01) | -0.007 | 0.007 | -0.05 | -0.045 | 0.005 | -0.038 | 0.09 | 0.028 | -0.002 | -0.028 | 0.049 | -0.244 (active) | 0.015 | -0.063 | 0.009

— the supplement of paper PMC10849652
